Assay [1] in a line: yeast TOR pathway RPL19A-GFP modulators, primary screen, cell-based, S. cerevisiae, multiplex flow cytometry (AID 1862; in the data active = percent of DMSO control GFP below about 86%;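 note: lower values mimic rapamycin by blocking the RPL19A rise seen in DMSO cells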). The following applies: S. cerevisiae RPL19A-GFP strain, flow cytometry fluorescence, 3 h; at 10 µM; stronger effect = lower value. (A flow cytometer gives signals particle by particle.)
A short description of assay [2]: modulators of MEP2-GFP levels in yeast, primary screen, S. cerevisiae, multiplex flow cytometry (AID 1867;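 active = GFP response, as percent of the DMSO control, above the screen-wide mean plus 3 SD, about 139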;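 note: median GFP channel fluorescence of barcode-gated MEP2-GFP cells measured by flow cytometry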). The following applies: S. cerevisiae MEP2-GFP strain, 3 h, at 10 µM, stronger effect = higher value, 100% means same as DMSO wells.
Assay [3] is described as follows: modulators of CIT2-GFP expression in yeast, primary screen, S. cerevisiae, GFP fusion, multiplex flow cytometry (AID 1870;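 active = percent response above a set limit, the screen-wide mean plus 3 SD, cut at about 130% in these data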;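 note: barcoded CIT2-GFP strain pooled with four other GFP strains with rapamycin as positive control; median GFP fluorescence per well over plate mean of DMSO wells so 100% = DMSO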). The conditions noted are these: 3 h, at 10 µM, stronger effect = higher value.
Assay [4] in a line: modulators of LAP4-GFP expression in yeast, primary screen, S. cerevisiae, multiplex flow cytometry (AID 1873;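 active = GFP signal, as percent of the solvent control, above the screen mean plus 3 SD, about 149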). The conditions noted are these: 3 h, at 10 µM, stronger effect = higher value.
Assay [5] in a line: modulators of AGP1-GFP expression in yeast TOR pathway, primary screen, cell-based, multiplex flow cytometry, S. cerevisiae (AID 1887;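 active = GFP signal above the screen-wide mean plus 3 SD, that is over about 124.5% of the solvent control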;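 note: AGP1-GFP fusion strain of S. cerevisiae within a five-strain barcoded multiplex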). The conditions noted are these: 3 h, at 10 µM, stronger effect = higher value.
Assay [6] can be described thus: inhibitors of CD8+ T cell-vesicle binding, pilot screen, LFA-1/ICAM-1 modulator project, MLPCN validation set, flow cytometry (AID 2523;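 active = response below a set limit, under 55% cells CD8-positive and vesicle-bound, and CD8 cells' 90th-percentile brightness under 279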;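 for vesicle binding response: mean PE anti-B7-1 fluorescence of CD8+ cells relative to row control; 100% = QL9-loaded vesicles with DMSO vehicle in the same plate row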). The following applies: 2C mouse CD8+ T cells, at 7 µM, stronger effect = lower value; double positive events: measured here: CD8+/vesicle+ event percentage.
In assay [7] the target is Integrin beta-1 (Homo sapiens) + Integrin alpha-4 (Homo sapiens) (UniProt P13612+P05556). The assay is described as follows: inhibition of HUTS-21 binding to VLA-4, pilot screen, VLA-4 allosteric modulator project, U937 cells, HUTS-21 mAb, flow cytometry, validation set (AID 2674;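 active = inhibition above 50%, about 3 SD of the validation set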;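 note: antibody binding induced by the VLA-4 ligand LDV present at three times its Kd; 0% = LDV ligand with antibody and no compound and 100% = antibody without LDV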). The following applies: HUTS-21 LIBS mAb binding, at 6.7 µM, stronger effect = higher value, binding induced by LDV ligand.
Integrin beta-1 (Homo sapiens) + Integrin alpha-4 (Homo sapiens), sequence (P05556 whole entry, looked up): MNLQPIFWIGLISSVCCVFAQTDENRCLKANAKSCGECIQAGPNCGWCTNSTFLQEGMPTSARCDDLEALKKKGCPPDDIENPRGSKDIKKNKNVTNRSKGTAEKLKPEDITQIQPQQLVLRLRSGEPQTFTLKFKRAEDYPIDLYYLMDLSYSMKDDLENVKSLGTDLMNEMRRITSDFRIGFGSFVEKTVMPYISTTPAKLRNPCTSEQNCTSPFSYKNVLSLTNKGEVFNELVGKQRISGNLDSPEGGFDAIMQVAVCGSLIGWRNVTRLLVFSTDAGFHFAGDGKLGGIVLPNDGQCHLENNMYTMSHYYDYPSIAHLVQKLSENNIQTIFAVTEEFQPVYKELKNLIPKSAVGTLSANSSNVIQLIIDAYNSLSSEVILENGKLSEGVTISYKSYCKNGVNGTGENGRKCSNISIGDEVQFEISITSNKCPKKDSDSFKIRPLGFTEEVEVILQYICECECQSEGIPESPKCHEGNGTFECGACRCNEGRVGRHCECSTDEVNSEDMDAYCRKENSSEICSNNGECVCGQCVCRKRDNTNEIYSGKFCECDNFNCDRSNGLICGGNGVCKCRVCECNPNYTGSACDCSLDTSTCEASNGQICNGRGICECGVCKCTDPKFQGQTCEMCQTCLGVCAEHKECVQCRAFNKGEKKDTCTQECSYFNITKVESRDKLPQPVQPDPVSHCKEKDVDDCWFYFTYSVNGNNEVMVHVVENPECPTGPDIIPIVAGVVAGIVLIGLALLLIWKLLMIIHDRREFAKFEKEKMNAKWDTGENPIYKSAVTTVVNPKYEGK
Integrin beta-1 (Homo sapiens) + Integrin alpha-4 (Homo sapiens), sequence (P13612 whole entry, looked up): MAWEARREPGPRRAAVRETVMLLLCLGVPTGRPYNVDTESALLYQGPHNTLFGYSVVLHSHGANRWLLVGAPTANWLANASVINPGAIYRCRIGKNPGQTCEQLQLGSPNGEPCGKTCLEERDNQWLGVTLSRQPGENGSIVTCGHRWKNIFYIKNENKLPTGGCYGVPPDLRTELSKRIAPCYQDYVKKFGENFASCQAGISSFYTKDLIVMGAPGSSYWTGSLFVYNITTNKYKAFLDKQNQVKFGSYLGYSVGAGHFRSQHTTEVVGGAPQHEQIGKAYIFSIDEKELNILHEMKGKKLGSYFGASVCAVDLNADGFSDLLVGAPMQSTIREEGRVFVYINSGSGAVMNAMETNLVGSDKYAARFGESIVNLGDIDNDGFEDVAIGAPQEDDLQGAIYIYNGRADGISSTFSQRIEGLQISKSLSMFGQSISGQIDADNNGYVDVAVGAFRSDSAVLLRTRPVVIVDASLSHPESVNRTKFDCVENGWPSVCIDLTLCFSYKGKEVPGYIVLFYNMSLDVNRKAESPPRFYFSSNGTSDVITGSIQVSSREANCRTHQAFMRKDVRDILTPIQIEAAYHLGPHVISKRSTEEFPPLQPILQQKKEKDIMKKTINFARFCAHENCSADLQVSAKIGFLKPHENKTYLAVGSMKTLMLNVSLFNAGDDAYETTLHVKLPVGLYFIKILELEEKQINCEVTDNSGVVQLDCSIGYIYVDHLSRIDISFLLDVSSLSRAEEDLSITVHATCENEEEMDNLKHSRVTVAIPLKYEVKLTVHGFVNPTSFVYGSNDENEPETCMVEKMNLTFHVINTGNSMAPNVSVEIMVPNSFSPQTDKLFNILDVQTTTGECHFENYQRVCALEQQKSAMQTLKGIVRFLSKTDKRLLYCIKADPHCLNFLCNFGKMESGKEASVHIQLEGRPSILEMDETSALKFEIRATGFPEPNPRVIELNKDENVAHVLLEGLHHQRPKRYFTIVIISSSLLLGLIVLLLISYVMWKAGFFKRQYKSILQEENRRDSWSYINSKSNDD

Assay [8] in a line: superoxide lowering in aged yeast cells, pilot screen, validation compound set (AID 2706;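 active = superoxide response below 65% of plate, a cut near 3 SD across the whole screen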;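 note: yeast exposed to compound for one week at 30 degrees C before staining; 100% = mean of all compound wells on the same plate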). The conditions noted are these: S. cerevisiae aging, superoxide DHE fluorescence; at 10 µM; stronger effect = lower value.
Assay [9] concerns the target Beta-adrenergic receptor kinase 1 (Homo sapiens) (UniProt P25098). The assay is described as follows: GRK2 binders displacing RNA aptamer, biochemical, validation, human GRK2, bead flow cytometry (AID 488806;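 active = aptamer binding inhibition above 30%, about 3 SD of noise from non-fluorescent compounds; inactive = inhibition at or below 30%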). The conditions noted are these: bead-bound GRK2, FAM-aptamer displacement, at 10 µM, stronger effect = higher value.
Assay [10] deals with Beta-2 adrenergic receptor (Homo sapiens) (UniProt P07550). The assay is described as follows: beta2AR agonists driving receptor internalization, pilot screen, cell-based, FAP fluorogen, flow cytometry, validation set (AID 504459;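 active = percent response above 42, roughly 3 SD of non-fluorescent test compounds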;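 note: agonist-driven loss of surface beta2AR via internalization measured by FAP dye flow cytometry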). The conditions noted are these: Am2.2-beta2AR cells, FAP surface receptor flow cytometry; at 10 µM; stronger effect = higher value.
Beta-2 adrenergic receptor (Homo sapiens), sequence (P07550 whole entry, looked up): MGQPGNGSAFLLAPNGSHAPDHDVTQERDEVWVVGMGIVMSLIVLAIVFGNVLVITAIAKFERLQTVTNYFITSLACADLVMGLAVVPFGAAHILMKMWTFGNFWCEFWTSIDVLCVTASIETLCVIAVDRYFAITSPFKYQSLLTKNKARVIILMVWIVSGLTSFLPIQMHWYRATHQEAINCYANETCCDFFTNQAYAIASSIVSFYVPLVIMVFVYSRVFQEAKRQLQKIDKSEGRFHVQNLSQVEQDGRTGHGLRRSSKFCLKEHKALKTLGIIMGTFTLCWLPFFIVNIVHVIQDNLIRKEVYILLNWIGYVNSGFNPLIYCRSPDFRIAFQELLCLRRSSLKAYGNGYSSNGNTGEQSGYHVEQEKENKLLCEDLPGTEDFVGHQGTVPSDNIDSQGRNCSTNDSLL
Assay [11] has as its target AP-2 complex subunit beta (Homo sapiens) (UniProt P63010). The assay is described as follows: inhibitors of arrestin peptide binding to AP2, pilot screen, biochemical, validation set, GST-AP2 beads, flow cytometry (AID 504541;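 active = inhibition above 54%, about 3 SD of non-fluorescent compounds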;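 note: AP2 carries R879A mutation and is captured from E. coli lysate; bead-bound FITC arrestin peptide fluorescence measuring arrestin peptide binding to AP2; 0% = DMSO wells and 100% = excess unlabeled arrestin peptide control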). The conditions noted are these: FITC arrestin peptide, at 10 µM, stronger effect = higher value, AP2 beta2 appendage fragment, R879A mutant.
The nature of assay [12]: yeast V-ATPase proton transport modulators, S. cerevisiae, pHLuorin, HTS validation (AID 504600; in the data active = response above about 15%;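 note: plate controls were DMSO for no effect and reference compound for full effect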). The following applies: S. cerevisiae pHLuorin cytosolic pH, at 10 µM, stronger effect = higher value.
Assay [13] has as its system anti-desmoglein-3 scFv antibody binding to human DSG3. The assay is described as follows: inhibitors of anti-DSG3 scFv binding to DSG3, pilot screen, biochemical, validation compound set, bead-based, flow cytometry (AID 588368;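 active = binding below the plate cutoff, the plate median minus 3 SD, with a reading above zero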;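 note: signal is the median channel fluorescence of bead-bound GFP antibody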). The conditions noted are these: Protein G beads, DSG3-Fc, scFv-GFP binding, at 10 µM, stronger effect = lower value.
Assay [14] can be described thus: inhibitors of fungal efflux pumps CDR1, CDR2, MDR1, pilot screen, validation compound set, multiplex, phenotypic (AID 588506;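 active = efflux inhibition above 0.42, the validation set average plus 4 SD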;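 note: Nile Red retained in cells so higher fluorescence means more efflux inhibition; 0 = negative control wells and 1 = enniatin B 25 µM full block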). The following applies: S. cerevisiae pump-expressing triplex, Nile Red efflux flow cytometry; at 10 µM; stronger effect = higher value; the pumps come from Candida albicans.
The target in assay [15] is ATP-binding cassette sub-family B member 6 (Homo sapiens) (UniProt Q9NP58). The assay can be described thus: ABCB6 transporter inhibitors, pilot screen, K562-ABCB6 cells, flow cytometry, validation set (AID 588550).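 Note: 0% = DMSO wells and 100% = benzethonium chloride 70 µM positive control.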 The conditions noted are these: K562-ABCB6 porphyrin accumulation, 1 h, at 10 µM, stronger effect = higher value.
ATP-binding cassette sub-family B member 6 (Homo sapiens), sequence (Q9NP58 whole entry, looked up): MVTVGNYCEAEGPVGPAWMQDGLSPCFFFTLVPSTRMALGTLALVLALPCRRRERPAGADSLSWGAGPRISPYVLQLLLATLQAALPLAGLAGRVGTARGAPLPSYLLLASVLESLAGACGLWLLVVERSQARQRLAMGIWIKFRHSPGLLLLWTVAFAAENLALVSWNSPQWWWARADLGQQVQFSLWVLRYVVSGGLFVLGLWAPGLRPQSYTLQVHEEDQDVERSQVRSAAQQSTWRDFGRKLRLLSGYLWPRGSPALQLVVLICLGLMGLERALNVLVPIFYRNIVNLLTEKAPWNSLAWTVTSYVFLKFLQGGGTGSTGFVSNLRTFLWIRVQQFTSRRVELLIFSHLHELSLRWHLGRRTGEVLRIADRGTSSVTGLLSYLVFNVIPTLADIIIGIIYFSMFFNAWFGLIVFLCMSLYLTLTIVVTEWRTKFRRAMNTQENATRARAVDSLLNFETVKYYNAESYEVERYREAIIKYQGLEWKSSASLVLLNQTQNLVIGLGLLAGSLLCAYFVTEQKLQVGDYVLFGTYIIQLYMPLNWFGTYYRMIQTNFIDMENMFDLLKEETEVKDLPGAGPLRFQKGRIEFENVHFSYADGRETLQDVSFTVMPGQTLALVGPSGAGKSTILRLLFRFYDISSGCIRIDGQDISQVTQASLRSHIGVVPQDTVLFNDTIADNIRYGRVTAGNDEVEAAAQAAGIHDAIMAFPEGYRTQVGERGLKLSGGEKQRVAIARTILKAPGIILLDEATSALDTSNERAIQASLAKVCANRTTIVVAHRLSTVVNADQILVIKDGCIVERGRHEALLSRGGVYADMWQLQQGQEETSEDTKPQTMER
A short description of assay [16]: promoters of myeloid differentiation in arrested cells, primary screen, cell-based, GFP/MAC1 double positive, flow cytometry, validation set (AID 588685;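 active = differentiation response of at least 50%, scaled between solvent and reference control, from cells with both markers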;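 note: compound exposure lasts four days before antibody staining and flow analysis; 0% = DMSO wells and 100% = 5 µM fulvestrant positive control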). The following applies: ER-HoxA9 marrow cells, stronger effect = higher value, normalized: vehicle 0, fulvestrant 100.

We go through five molecules from PubChem BioAssay.

Results filed as inconclusive are left out. Active and inactive are the calls of the source.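 Rule for the calls, unless noted: active = inhibition above the screen-wide mean plus 3 SD, about 51%; inactive = the rest.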

AP-2 complex subunit beta (Homo sapiens), sequence (P63010 whole entry, looked up, the tested form may be a part, one chain of several): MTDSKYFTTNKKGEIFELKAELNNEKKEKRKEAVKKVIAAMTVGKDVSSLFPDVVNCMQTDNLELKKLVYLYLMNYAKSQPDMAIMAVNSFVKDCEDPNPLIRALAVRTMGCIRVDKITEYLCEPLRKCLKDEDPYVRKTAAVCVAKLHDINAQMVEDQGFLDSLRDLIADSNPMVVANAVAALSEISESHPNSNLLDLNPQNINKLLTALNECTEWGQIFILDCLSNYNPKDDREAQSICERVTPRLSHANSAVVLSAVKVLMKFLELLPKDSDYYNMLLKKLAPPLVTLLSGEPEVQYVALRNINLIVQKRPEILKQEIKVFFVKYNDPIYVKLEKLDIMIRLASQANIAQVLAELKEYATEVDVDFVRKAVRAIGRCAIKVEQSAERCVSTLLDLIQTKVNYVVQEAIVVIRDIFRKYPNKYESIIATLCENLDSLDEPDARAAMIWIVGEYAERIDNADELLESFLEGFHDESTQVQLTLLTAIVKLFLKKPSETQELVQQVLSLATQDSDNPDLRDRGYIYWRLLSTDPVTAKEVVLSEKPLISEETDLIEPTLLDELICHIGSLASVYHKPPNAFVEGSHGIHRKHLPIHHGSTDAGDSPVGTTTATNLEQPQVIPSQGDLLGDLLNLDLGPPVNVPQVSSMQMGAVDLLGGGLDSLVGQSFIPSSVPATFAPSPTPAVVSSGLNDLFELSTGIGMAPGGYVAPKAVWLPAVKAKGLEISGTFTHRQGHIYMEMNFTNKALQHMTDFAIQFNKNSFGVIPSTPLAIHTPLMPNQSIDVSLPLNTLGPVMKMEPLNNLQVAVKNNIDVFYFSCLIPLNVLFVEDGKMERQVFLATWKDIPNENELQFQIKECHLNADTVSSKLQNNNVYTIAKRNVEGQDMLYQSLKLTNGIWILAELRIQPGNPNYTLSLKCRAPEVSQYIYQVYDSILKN
Beta-adrenergic receptor kinase 1 (Homo sapiens), sequence (P25098 whole entry, looked up): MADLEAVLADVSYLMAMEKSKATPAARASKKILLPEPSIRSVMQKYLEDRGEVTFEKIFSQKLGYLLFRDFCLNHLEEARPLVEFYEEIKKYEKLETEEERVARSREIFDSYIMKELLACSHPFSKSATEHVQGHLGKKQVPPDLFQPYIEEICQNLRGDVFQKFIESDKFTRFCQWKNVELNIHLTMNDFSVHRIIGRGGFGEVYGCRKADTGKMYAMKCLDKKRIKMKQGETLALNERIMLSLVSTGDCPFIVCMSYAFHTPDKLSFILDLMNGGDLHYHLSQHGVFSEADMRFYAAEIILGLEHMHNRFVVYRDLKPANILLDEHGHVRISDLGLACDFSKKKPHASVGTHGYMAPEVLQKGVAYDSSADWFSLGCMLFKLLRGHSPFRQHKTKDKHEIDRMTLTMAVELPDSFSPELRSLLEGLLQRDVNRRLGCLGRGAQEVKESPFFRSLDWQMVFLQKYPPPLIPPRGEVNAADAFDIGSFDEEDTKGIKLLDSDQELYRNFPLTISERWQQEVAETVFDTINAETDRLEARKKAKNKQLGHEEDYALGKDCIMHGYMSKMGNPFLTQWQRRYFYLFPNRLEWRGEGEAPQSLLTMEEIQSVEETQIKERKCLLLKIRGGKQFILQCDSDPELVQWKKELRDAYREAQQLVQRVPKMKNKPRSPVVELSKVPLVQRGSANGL

Take `COc1ccc(NC(=O)Nc2ccc(C(C)C)cc2)cc1`: in assay [1], the percent of DMSO control GFP is 104% (inactive). Besides, the GFP response vs DMSO was 103% (inactive) in assay [2] and 95.9% (inactive) in [4]. The percent response of DMSO control in assay [3] was 101% (inactive). In addition, the GFP response, % of DMSO in assay [5] is 88.6% (inactive). Moreover, in [6], the double positive events was 56.2%. The vesicle binding response in assay [6] is 126% (inactive). In addition, the inhibition in assay [7] was 20.4% (inactive); in [11], -5.4% (inactive); in assay [15] it was -11% (inactive). In [8], the superoxide response (% of plate) was 98.7% (inactive). For the same molecule, the aptamer binding inhibition in assay [9] was 7% (inactive). The response was 2.17% (inactive) in assay [10] and -1.78% (inactive) in [12]. Further, in assay [13], the binding (% of control) is 97.3% (inactive). In addition, the efflux inhibition (fraction of control) in assay [14] is 0.03 (inactive). The differentiation response in assay [16] was 2.74% (inactive).
For the molecule `OCCN(Cc1nc(-c2ccc3c(c2)OCO3)no1)Cc1cccs1`, the percent of DMSO control GFP in assay [1] was 97.6% (inactive). The GFP response vs DMSO in [2] was 102% (inactive); in [4] it was 109% (inactive). Besides, the percent response of DMSO control in assay [3] was 91.3% (inactive). Moreover, the GFP response, % of DMSO in assay [5] was 89.4% (inactive). In assay [6], the double positive events was 65.7%. Besides, in [6], the vesicle binding response was 118% (inactive). Also, the results for the inhibition in assay [7], in [11] and in [15] were 9.63% (inactive), -7.29% (inactive) and 6% (inactive), respectively. The superoxide response (% of plate) in assay [8] is 88.2% (inactive). Also, the aptamer binding inhibition in assay [9] was 1% (inactive). The values for the response in assay [10] and in assay [12] were 23.6% (inactive) and -1.85% (inactive), respectively. Further, the binding (% of control) in assay [13] was 109% (inactive). For the same molecule, the efflux inhibition (fraction of control) in assay [14] is -0.28 (inactive). Besides, the differentiation response in [16] was 15.9% (inactive).
As to `COc1ccccc1C(=O)Nc1cc2cc(Br)ccc2oc1=O`, the percent of DMSO control GFP in assay [1] is 101% (inactive). For the same molecule, the results for the GFP response vs DMSO in assay [2] and in assay [4] were 106% (inactive) and 99.4% (inactive), respectively. Further, in [3], the percent response of DMSO control was 96% (inactive). The GFP response, % of DMSO in [5] is 101% (inactive). Also, in [6], the double positive events was 58.5%. The vesicle binding response in assay [6] was 30.4% (inactive). The inhibition in [7] was -4.61% (inactive); in assay [11] it was -7.21% (inactive); in assay [15], 12% (inactive). In addition, the superoxide response (% of plate) in assay [8] was 97.2% (inactive). In assay [9], the aptamer binding inhibition was 3% (inactive). Besides, the response in [10] is 4.22% (inactive); in assay [12], -0.54% (inactive). In [13], the binding (% of control) was 101% (inactive). In assay [14], the efflux inhibition (fraction of control) was -0.47 (inactive). For the same molecule, the differentiation response in assay [16] was -5.68% (inactive).
As for `CC(=O)C1=C(O)C(=O)N(CC(=O)O)C1c1ccccc1Cl` (stereo not given), the percent of DMSO control GFP in assay [1] was 93.5% (inactive). The GFP response vs DMSO in assay [2] is 136% (inactive); in [4] it was 82.5% (inactive). In addition, the percent response of DMSO control in assay [3] was 88.6% (inactive). Also, in assay [5], the GFP response, % of DMSO was 90.3% (inactive). In [6], this molecule yielded a double positive events of 54.3%. Besides, the vesicle binding response in assay [6] is 175% (inactive). Further, the inhibition was 10.3% (inactive) in assay [7], 1.11% (inactive) in [11] and 13% (inactive) in assay [15]. Also, the superoxide response (% of plate) in [8] is 106% (inactive). For the same molecule, the aptamer binding inhibition in assay [9] was 4% (inactive). Further, the response is -4% (inactive) in [10] and 0% (inactive) in assay [12]. In addition, in assay [13], the binding (% of control) is 100% (inactive). In addition, in assay [14], the efflux inhibition (fraction of control) is -0.2 (inactive). In assay [16], the differentiation response is -4.91% (inactive).
Turning to `CCn1c(SCC(=O)c2ccccc2)nc2ccccc2c1=O`, in assay [1], the percent of DMSO control GFP was 103% (inactive). In addition, the GFP response vs DMSO was 108% (inactive) in assay [2] and 115% (inactive) in assay [4]. In addition, the percent response of DMSO control in assay [3] is 99.7% (inactive). The GFP response, % of DMSO in assay [5] was 104% (inactive). The molecule further had a double positive events in [6] of 60.3%. Besides, the vesicle binding response in assay [6] was 176% (inactive). In addition, the inhibition is -18.5% (inactive) in assay [7], 9.92% (inactive) in [11] and 9% (inactive) in assay [15]. Further, the superoxide response (% of plate) in [8] was 110% (inactive). For the same molecule, in assay [9], the aptamer binding inhibition was -1% (inactive). Further, the response in [10] is 0.7% (inactive); in assay [12] it was -1.15% (inactive). Also, the binding (% of control) in [13] is 99.6% (inactive). Besides, the efflux inhibition (fraction of control) in [14] was 0.53 (active). Also, in assay [16], the differentiation response is -14.8% (inactive).

As usually defined, the inhibition is the relative decrease from the control value, in per cent.
